Test results as given in PubChem BioAssay (NCI).
About 83,000 compounds went through this panel and 20% of them were active in at least one assay; those are over-represented in the sample as a whole.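 Note: values are percent growth. 100 is the growth of untreated cells, values between 100 and 0 indicate rising inhibition; between -100 and 0 indicates cell death.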 A number with no mark means an inactive call. Calls of active or inactive are those of the source. Rule for the calls: active = growth percent below 10; inactive = the rest.

What was measured:
Assay in all cases: NCI-60 one-dose screen, 48 h (100 = growth as untreated, 0 = no growth, -100 = all killed)
Conditions in all cases: 10 µM unless noted
SN12C renal = tested on: SN12C renal
UO-31 renal = tested on: UO-31 renal
TK-10 renal = tested on: TK-10 renal
ACHN renal = tested on: ACHN renal
CAKI-1 renal = tested on: CAKI-1 renal
A498 renal = tested on: A498 renal
CCRF-CEM leukemia = tested on: CCRF-CEM leukemia
MOLT-4 leukemia = tested on: MOLT-4 leukemia
SR leukemia = tested on: SR leukemia

SMILES | growth (SN12C renal) | growth (UO-31 renal) | growth (TK-10 renal) | growth (ACHN renal) | growth (CAKI-1 renal) | growth (A498 renal) [%] | growth (CCRF-CEM leukemia) | growth (MOLT-4 leukemia) | growth (SR leukemia)
O=c1[nH]nnc2c1ncn2C1OC(CO)C(O)C1O (stereo not given) | 97.7% | 36% | 39.8% | 30.2% | 25.2% | 86.7 | 27.5% | 26.3% | 37.7%
O=NN(C(=O)NC1CCC(C(=O)O)CC1)C1CCC(C(=O)O)CC1 (stereo not given) | 103% | 92.8% | 110% | 100% | 90.2% | 103 | 91.9% | 102% | 95%
COc1cc(C#N)cc2[nH]c(=O)oc12 | 115% | 85.6% | 103% | 99.7% | 91.8% | 82.5 | 109% | 123% | 120%
c1ccc(CNc2nc(Nc3ccccc3)nc3ccccc23)cc1 | 71.3% | 80.7% | 19.3% | 33.7% | 40.4% | 37.4 | 69.5% | 80.3% | 20%
Cc1ccc(S(=O)(=O)c2c(COC(=O)c3cccc(C)c3)c(-c3ccccc3)nn2C)cc1 | 89.1% | 103% | 113% | 91% | 107% | 123 | -7.63% (active) | -11.2% (active) | 1.41% (active)
Cn1c(=O)n(C)c2cc(CNCCNc3ccnc4cc(Cl)ccc34)ccc21 | 63.3% | 36.9% | 62.3% | 4.21% (active) | 66.2% | 72.3 | 58.5% | 61.1% | 3.33% (active)
Cc1sc2ncnc(Sc3nc4ccccc4[nH]3)c2c1C | 25% | -86.2% (active) | -87.2% (active) | -82.7% (active) | -68.6% (active) | 24.5 | -53.2% (active) | -48.4% (active) | -17.3% (active)
COc1ccc(Cn2c(Br)c3c(c2-c2cc(OC)c(OC)c(OC)c2)CCc2sc(NC(=O)c4ccc(OC)cc4)nc2-3)cc1 | 85% | 47.4% | 110% | 97.5% | 78% | 86.7 | 79% | 75.7% | 76.2%
N#C/C(=C1\SC(=O)CN1c1ccccc1)c1nc2ccccc2s1 | 91% | 53.2% | 135% | 93.6% | 89.9% | 82.4 | 84.4% | 84.2% | 76.4%
CC(=O)n1cc(-c2c[nH]c3ccccc23)c(-c2ccc(Cl)cc2)n1 | 99.8% | 60.5% | 94.9% | 78.5% | 61.2% | 71.6 | 82.2% | 88.2% | 92.9%
NC(CCl)=NCCC[C@H](N)C(=O)O | 93.3% | 85.2% | 96.7% | 105% | 97.2% | 102 | 94.6% | 104% | 93.5%
CCOC(=O)C1=C(C)N=c2s/c(=C\c3cc(Cl)ccc3O)c(=O)n2C1c1ccc(OC)cc1 (stereo not given) | 93.8% | 58.8% | 94.1% | 99.4% | 96.5% | 76.1 | 85.3% | 96.4% | 86%
CCN(CC)CCCNc1ccnc2cc3ccccc3cc12 | 87.6% | 106% | 83.8% | 70.7% | 75.3% | 94 | 91.1% | 87.3% | 77.5%
CCOC(=O)C1=C(C)N=c2s/c(=C\c3ccccc3O)c(=O)n2C1c1ccc(OC)c2ccccc12 (stereo not given) | 47.3% | -18.3% (active) | 10.8% | 33.5% | -11.4% (active) | 17.6 | 2.51% (active) | -9.58% (active) | -18.4% (active)
CN=c1ccc2nc3ccc(N)cc3sc-2c1 | 17% | 60.7% | 49.4% | 42.2% | 28.2% | 79.9 | 21.5% | 1.3% (active) | 38%
Cc1ccc(C(=O)c2oc3ccc4c(C)cc(=O)oc4c3c2C)cc1 | 30.5% | 9.48% (active) | 27.2% | 32.9% | 15.2% | 32.3 | 17.1% | 7.13% (active) | 12.7%

SMILES | growth (SN12C renal) | growth (UO-31 renal) | growth (TK-10 renal) | growth (ACHN renal) | growth (CAKI-1 renal) | growth (A498 renal) [%] | growth (CCRF-CEM leukemia) | growth (MOLT-4 leukemia) | growth (SR leukemia)
COc1ccc2sc(N(Cc3cccnc3)C(=O)c3ccc(C#N)cc3)nc2c1 | 80% | 75.6% | 96.6% | 91.2% | 91.9% | 89.6 | 72.1% | 57.8% | 66.4%
CCOc1cc2c(cc1OCC)C(c1cc(C)c(O)c(C)c1)NCC2 (stereo not given) | 95.7% | 73.4% | 107% | 94.2% | 85.2% | 88.1 | 89.6% | 96.3% | 80.7%
O=C(/C=C/c1ccccn1)c1ccc(OCc2nnc(-c3ccc(Cl)cc3)o2)cc1 | 33.2% | -90.1% (active) | 16.6% | 27.3% | -25.7% (active) | 88.3 | – | 17.2% | -11.7% (active)
Nc1ncnc(N)c1NC(=O)c1ccc(OCc2ccccc2)cc1 | 98.9% | 88.1% | 99.3% | – | 99.3% | 98 | 98.5% | 96.8% | 94%
O=C(NC(=S)Nc1cccc(NC(=S)NC(=O)c2ccccc2)c1)c1ccccc1 | 61.9% | 84.6% | 75.8% | 60.6% | – | 104 | – | 103% | 79.8%
Nc1nc(Nc2cccc(F)c2)nc2ccccc12 | 34.2% | 23.7% | 29.9% | – | 38.3% | 43.9 | 26.2% | 39.5% | 13.2%
COc1ccc(OC)c(N(CCN2C(=O)c3ccccc3C2=O)C(=O)CCl)c1 | 90.5% | -92.1% (active) | 110% | 78.8% | – | 72.4 | -57.4% (active) | 54.6% | -48.6% (active)
CCOc1ccc2nc(C)cc(Nc3ccc(Br)cc3)c2c1 | 98.5% | 92.1% | 119% | – | 97% | 79.1 | 90.3% | 88.6% | 86.4%
Oc1c(CN2CCN(c3ccccc3F)CC2)cc(Br)c2cccnc12 | 8.15% (active) | -69.6% (active) | -84.1% (active) | -30.4% (active) | -17.3% (active) | 88.1 | 1.46% (active) | 5.58% (active) | -6.68% (active)
COc1ccc(-n2c(C(O)c3ccccc3)n[nH]c2=S)cc1 (stereo not given) | 88.2% | 79.6% | 101% | 95.5% | – | 103 | 98.4% | 83.4% | –
COc1ccc(C(O)(CCC(C)C)C(CN2CCOCC2)c2ccc(Cl)cc2)cc1 (stereo not given) | 70.6% | 62.8% | 86% | 57.4% | – | 110 | 34.2% | 34.2% | 10.7%
CSc1nc2c(c(=O)[nH]1)N=C1c3ccccc3C(=O)C1C(c1ccccc1)N2 (stereo not given) | 68.7% | 70% | 67.8% | 48.7% | – | 45.3 | 29% | 20% | -35.6% (active)
CN(C)c1ccc(N=Cc2ccc(N3CCOCC3)cc2)cc1 | 79% | 71.4% | 116% | 88.8% | – | 91.7 | 58.8% | 65.2% | 75.6%
COC(=O)[C@H]1CCCN1C(=O)[C@H]1CCCN1C(=O)[C@H](Cc1c[nH]c2ccccc12)NC(=S)Nc1cc(C(F)(F)F)cc(C(F)(F)F)c1 | 51% | 45.5% | 80.9% | 49% | 38.6% | 77 | – | 29.4% | 4.48% (active)
COCCN(C(=O)Cc1cccs1)C(C(=O)NCc1ccc(OC)cc1)c1ccc(C(C)C)cc1 (stereo not given) | 89.9% | 82.5% | 115% | – | 84.6% | 77.1 | 93.9% | 80.3% | 74.3%
